Values joined by “and” are separate entries in the source; they are usually repeats but may differ in a detail not shown here. Identical values can stand only once. Screen size: about 5,500 compounds; about 2,000 (36%) were called active. Not shown: some 18% with an inconclusive outcome. Cut-off read from the data, not from the text of the source: active = normalized growth mostly below about 0.91 (no sharp cut-off); inconclusive = no clear call, values can overlap the other calls; inactive = mostly above about 0.92. This is one part of the list.
Assay: chemical genetic growth profiling, strain panel (AID 1159580);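 note: tested at 20 µM; growth read once vehicle control cultures reached saturation at 30 °C; 1 = growth at the plate median or of vehicle wells; lower values mean less growth of the strain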
Conditions: S. cerevisiae deletion strains, growth OD

Measured: normalized growth

C=C(CC)C(=O)c1ccc(OCC(=O)O)c(Cl)c1Cl
active: locus YDL185W, strain tfp1, stronger effect = lower value 0.882 | locus YIL125W, strain kgd1, stronger effect = lower value 0.927 | locus YJR066W, strain TOR1, stronger effect = lower value 0.708 | locus YKL068W, stronger effect = lower value 0.91 | locus YLR113W, strain HOG1, stronger effect = lower value 0.551 | locus YNL183C, strain NPR1, stronger effect = lower value 0.828 | locus YNL271C, strain bni1, stronger effect = lower value 0.917 | locus YPR141C, strain kar3, stronger effect = lower value 0.902
1 (inactive) and 0.835 (active): locus YJL095W, strain BCK1, stronger effect = lower value
inactive: locus YAL013W, strain DEP1, stronger effect = lower value 0.984 | locus YAL021C, strain ccr4, stronger effect = lower value 1 | locus YAL026C, strain drs2, stronger effect = lower value 0.98 | locus YAL030W, strain snc1, stronger effect = lower value 1.01 | locus YBL061C, strain skt5, stronger effect = lower value 1 | locus YBR009C, strain hhf1, stronger effect = lower value 1.01 | locus YBR021W, strain FUR4, stronger effect = lower value 1.02 | locus YBR023C, strain chs3, stronger effect = lower value 1.03 | locus YBR171W, strain sec66, stronger effect = lower value 1.01 | locus YBR229C, strain ROT2, stronger effect = lower value 0.951 | locus YBR231C, strain swc5, stronger effect = lower value 0.972 | locus YBR279W, strain paf1, stronger effect = lower value 1.01 | locus YCL011C, strain gbp2, stronger effect = lower value 1.03 | locus YCL016C, strain dcc1, stronger effect = lower value 1.04 | locus YCL029C, strain bik1, stronger effect = lower value 0.973 | locus YCL061C, strain MRC1, stronger effect = lower value 1.03 | locus YCL069W, strain vba3, stronger effect = lower value 1 | locus YCR088W, strain abp1, stronger effect = lower value 1.01 | locus YDL005C, strain med2, stronger effect = lower value 0.999 | locus YDL035C, strain GPR1, stronger effect = lower value 0.988 | locus YDL040C, strain nat1, stronger effect = lower value 0.994 | locus YDL074C, strain BRE1, stronger effect = lower value 0.986 | locus YDL101C, strain DUN1, stronger effect = lower value 0.983 | locus YDL134C, strain PPH21, stronger effect = lower value 0.972 | locus YDL192W, strain arf1, stronger effect = lower value 0.972 | locus YDR001C, strain nth1, stronger effect = lower value 1 | locus YDR069C, strain doa4, stronger effect = lower value 0.99 | locus YDR101C, strain arx1, stronger effect = lower value 0.92 | locus YDR137W, strain rgp1, stronger effect = lower value 1.01 | locus YDR150W, strain NUM1, stronger effect = lower value 0.976 | locus YDR159W, strain sac3, stronger effect = lower value 0.955 | locus YDR162C, strain NBP2, stronger effect = lower value 0.966 | locus YDR195W, strain ref2 0.974 | locus YDR297W, strain sur2, stronger effect = lower value 1.02 | locus YDR318W, strain mcm21, stronger effect = lower value 0.992 | locus YDR334W, strain swr1, stronger effect = lower value 1 | locus YDR335W, strain msn5, stronger effect = lower value 1.01 | locus YDR388W, stronger effect = lower value 0.972 | locus YDR392W, strain spt3, stronger effect = lower value 0.948 | locus YDR502C, strain sam2, stronger effect = lower value 0.984 | locus YEL003W, strain gim4, stronger effect = lower value 0.985 | locus YEL037C, strain rad23, stronger effect = lower value 1 | locus YEL061C, strain CIN8 (second series), stronger effect = lower value 1 | locus YEL061C, strain CIN8, stronger effect = lower value 0.996 | locus YER015W, strain faa2, stronger effect = lower value 0.993 | locus YER016W, strain bim1, stronger effect = lower value 0.993 | locus YER110C, stronger effect = lower value 0.963 | locus YER111C, strain swi4, stronger effect = lower value 1 | locus YER155C, strain BEM2 (second series), stronger effect = lower value 0.997 | locus YER155C, strain BEM2, stronger effect = lower value 0.998 | locus YER167W, strain BCK2, stronger effect = lower value 1 | locus YFR010W, strain ubp6, stronger effect = lower value 1.01 | locus YGL078C, strain dbp3, stronger effect = lower value 0.954 | locus YGL086W, strain mad1, stronger effect = lower value 0.977 | locus YGL167C, strain pmr1, stronger effect = lower value 1.01 | locus YGL173C, strain kem1, stronger effect = lower value 1 | locus YGL227W, strain vid30, stronger effect = lower value 1.01 | locus YGL240W, strain doc1, stronger effect = lower value 1.02 | locus YGL248W, strain PDE1, stronger effect = lower value 0.985 | locus YGL253W, strain hxk2, stronger effect = lower value 0.988 | locus YGR078C, strain PAC10, stronger effect = lower value 0.964 | locus YGR135W, strain pre9, stronger effect = lower value 1.05 | locus YGR229C, strain SMI1, stronger effect = lower value 1 | locus YGR252W, strain gcn5, stronger effect = lower value 1.2 | locus YHR013C, strain ard1, stronger effect = lower value 1.04 | locus YHR027C, strain rpn1, stronger effect = lower value 1.02 | locus YHR030C, strain SLT2, stronger effect = lower value 0.985 and 0.868 | locus YHR079C, strain IRE1 (second series), stronger effect = lower value 0.982 | locus YHR079C, strain IRE1, stronger effect = lower value 0.869 | locus YHR094C, strain hxt1, stronger effect = lower value 0.955 | locus YHR129C, strain ARP1, stronger effect = lower value 0.977 | locus YHR142W, strain chs7, stronger effect = lower value 1.04 | locus YHR200W, strain rpn10, stronger effect = lower value 0.984 | locus YIL066C, strain RNR3, stronger effect = lower value 0.968 | locus YIL073C, strain SPO22, stronger effect = lower value 0.995 | locus YIR030C, strain dcg1, stronger effect = lower value 0.993 | locus YJL092W, strain hpr5, stronger effect = lower value 1.01 | locus YJL095W, strain BCK1 (second series), stronger effect = lower value 1.03 | locus YJL115W, strain asf1, stronger effect = lower value 1 | locus YJL129C, strain trk1, stronger effect = lower value 1.02 | locus YJL134W, strain LCB3, stronger effect = lower value 0.983 | locus YJL154C, strain vps35, stronger effect = lower value 0.997 | locus YJL164C, strain tpk1, stronger effect = lower value 1.03 | locus YJL166W, strain qcr8, stronger effect = lower value 1.05 | locus YJL168C, strain set2, stronger effect = lower value 0.971 | locus YJL187C, strain SWE1 (second series), stronger effect = lower value 0.968 | locus YJL187C, strain SWE1, stronger effect = lower value 1 | locus YJR043C, strain POL32, stronger effect = lower value 0.981 | locus YJR075W, strain HOC1, stronger effect = lower value 0.982 | locus YKL009W, strain mrt4, stronger effect = lower value 0.923 | locus YKL085W, strain MDH1 (second series), stronger effect = lower value 0.938 | locus YKL085W, strain MDH1, stronger effect = lower value 0.938 | locus YKL160W, strain elf1, stronger effect = lower value 1.06 | locus YKR001C, strain vps1, stronger effect = lower value 0.906 | locus YKR026C, strain gcn3, stronger effect = lower value 1 | locus YKR091W, strain srl3, stronger effect = lower value 1.01 | locus YLL001W, strain dnm1, stronger effect = lower value 1.05 | locus YLL026W, stronger effect = lower value 1.01 | locus YLL041C, strain sdh2, stronger effect = lower value 1 | locus YLR027C, strain aat2, stronger effect = lower value 0.995 | locus YLR039C, strain RIC1, stronger effect = lower value 0.91 | locus YLR058C, strain SHM2, stronger effect = lower value 0.972 | locus YLR102C, strain apc9, stronger effect = lower value 0.972 | locus YLR221C, strain rsa3, stronger effect = lower value 1.04 | locus YLR258W, strain gsy2, stronger effect = lower value 1.02 | locus YLR262C, strain YPT6 (second series), stronger effect = lower value 1.01 | locus YLR262C, strain YPT6, stronger effect = lower value 0.873 | locus YLR268W, strain sec22, stronger effect = lower value 0.99 | locus YLR320W, strain mms22, stronger effect = lower value 1.08 | locus YLR330W, strain CHS5, stronger effect = lower value 0.978 | locus YLR342W, strain FKS1 (second series), stronger effect = lower value 0.983 | locus YLR342W, strain FKS1, stronger effect = lower value 1.01 | locus YLR357W, strain rsc2, stronger effect = lower value 0.995 | locus YLR370C, strain arc18, stronger effect = lower value 1.02 | locus YLR371W, strain rom2, stronger effect = lower value 0.953 | locus YLR384C, strain iki3, stronger effect = lower value 1.01 | locus YLR418C, strain cdc73, stronger effect = lower value 1 | locus YML016C, strain PPZ1, stronger effect = lower value 0.982 | locus YML032C, strain rad52, stronger effect = lower value 0.962 | locus YML120C, strain ndi1, stronger effect = lower value 1.05 | locus YML124C, strain tub3, stronger effect = lower value 0.98 | locus YMR058W, strain fet3, stronger effect = lower value 1 | locus YMR078C, strain ctf18, stronger effect = lower value 0.962 | locus YMR125W, strain sto1, stronger effect = lower value 1.02 | locus YMR129W, stronger effect = lower value 1.01 | locus YMR205C, strain PFK2, stronger effect = lower value 1.06 | locus YMR223W, strain ubp8, stronger effect = lower value 1.02 | locus YMR231W, strain pep5, stronger effect = lower value 0.978 | locus YMR307W, strain GAS1, stronger effect = lower value 1 | locus YNL067W, strain RPL9B, stronger effect = lower value 0.986 | locus YNL071W, strain lat1, stronger effect = lower value 1.01 | locus YNL209W, strain ssb2, stronger effect = lower value 1.02 | locus YNL233W, strain BNI4, stronger effect = lower value 0.988 | locus YNL248C, strain rpa49, stronger effect = lower value 1.01 | locus YNL250W, strain rad50, stronger effect = lower value 0.913 | locus YNL298W, strain CLA4, stronger effect = lower value 0.912 | locus YNL307C, strain MCK1, stronger effect = lower value 0.98 | locus YNL322C, strain KRE1 (second series), stronger effect = lower value 1.02 | locus YNR049C, strain mso1, stronger effect = lower value 1.01 | locus YNR052C, strain pop2, stronger effect = lower value 0.981 | locus YOL006C, strain TOP1, stronger effect = lower value 1 | locus YOL012C, strain htz1 1.29 | locus YOL147C, strain pex11, stronger effect = lower value 0.99 | locus YOR001W, strain rrp6, stronger effect = lower value 0.948 | locus YOR061W, strain CKA2, stronger effect = lower value 0.964 | locus YOR069W, strain VPS5, stronger effect = lower value 0.988 | locus YOR070C, strain gyp1, stronger effect = lower value 1.04 | locus YOR080W, strain dia2, stronger effect = lower value 1.01 | locus YOR083W, strain WHI5, stronger effect = lower value 1.05 | locus YOR106W, strain vam3, stronger effect = lower value 1.04 | locus YOR136W, strain idh2, stronger effect = lower value 0.979 | locus YOR144C, strain elg1, stronger effect = lower value 0.989 | locus YOR184W, strain ser1, stronger effect = lower value 0.991 | locus YOR231W, strain MKK1, stronger effect = lower value 0.909 | locus YOR265W, strain rbl2, stronger effect = lower value 1.01 | locus YOR270C, strain vph1, stronger effect = lower value 1.08 | locus YOR290C, strain snf2, stronger effect = lower value 1.01 | locus YOR316C, strain cot1, stronger effect = lower value 0.96 | locus YPL051W, strain arl3, stronger effect = lower value 0.992 | locus YPL078C, strain atp4, stronger effect = lower value 1.04 | locus YPL106C, strain sse1, stronger effect = lower value 1.01 | locus YPL240C, strain hsp82, stronger effect = lower value 1.02 | locus YPL241C, strain CIN2, stronger effect = lower value 0.983 | locus YPL256C, strain CLN2, stronger effect = lower value 0.899 | locus YPR119W, strain clb2, stronger effect = lower value 0.973 | locus YPR163C, strain tif3, stronger effect = lower value 0.981 | locus YPR167C, strain met16, stronger effect = lower value 0.989 | strain wtn01, stronger effect = lower value 0.997

From PubChem BioAssay AID1159580 (chemical genetic matrix, 2015)
